Sampled rows, rich in hits. Any-hit rate of the full collection: about 7.4%.
SNCA expr inh = reduces expression of the alpha-synuclein gene | HEK-293 SNCA-luciferase knock-in, luminescence, 24 h | Potency, µM (titrated, usually from 57.2 µM), inactives show top-dose activity change, negative = inhibition, hits mostly inhibitors | hit rate 0.17% among 140,000;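 note: plate controls were DMSO cells for no effect and cell-free wells for full effect; nearly all actives have a fitted effect of over 45% in size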
3T3 cytotox = NIH 3T3 cell cytotoxicity; NIH 3T3 viability, CellTiter-Glo ATP luminescence, 48-72 h; Potency, µM (doses to about 96.7 µM), inactives show at the top dose activity change, negative = cytotoxicity, most hits filed as inhibitors; hit rate 4.3% among 94,000; AID 1345082; note: % is set by controls: 0 for no effect and ±100 for the full control effect; nearly all actives have a fitted effect of over 55% in size
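Mouse fibroblast NIH 3T3 cells, 400 per well, received compound via pintool and were incubated for 48 or 72 hr prior to CellTiter-Glo ATP luminescence measurement.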
HEK293 viab = counter-screen for SNCA expression inhibitors: cell viability. HEK-293-SNCA-luc viability, GF-AFC fluorescence, 24 h. Potency, µM (doses to about 57.1 µM), for the others: at the highest dose activity change, negative = cytotoxicity, usual class: cytotoxic. hit rate 0.12% among 150,000;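 note: 0% = DMSO-treated cells and -100% = medium-only wells without cells; nearly all actives have a fitted effect of over 30% in size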
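Cytotoxicity counterscreen: after 24 h compound treatment of genome-edited SNCA-luciferase HEK-293 cells, live-cell protease substrate GF-AFC read by fluorescence after 30 min; activity scaled between DMSO (0%) and medium-only (-100%), curves Hill-fitted.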
HEK cytotox = HEK 293 cell cytotoxicity; HEK 293 viability, ATP luminescence (CellTiter-Glo), 48-72 h; Potency, µM (titrated, usually from 115 µM), without a hit: at the highest dose activity change, negative = cytotoxicity, most hits filed as inhibitors; hit rate 6.6% among 94,000; AID 1345083; note: % is set by controls: 0 for no effect and ±100 for the full control effect; nearly all actives have a fitted effect of over 60% in size
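HEK 293 cells seeded at 250 cells/well were exposed to compound for 48 or 72 hr at 37 degree Celsius. Viability taken as ATP content by CellTiter-Glo luminescence.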
FLuc inh = blocks purified firefly luciferase enzyme activity | Potency, µM (top dose mostly 115 µM), usual class: inhibitors | purified P. pyralis luciferase, luminescence, biochemical | hit rate 2.5% among 76,000; note: % is set by controls: 0 for no effect and ±100 for the full control effect; nearly all actives have a fitted effect of over 65% in size
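Inhibitors were tested against purified firefly luciferase in a biochemical, low-substrate format (both substrates at 10uM) and luminescence measured with a CCD imager.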
hNpr1 antagonist = antagonists of human natriuretic peptide receptor Npr1; P16066; HEK293 hNpr1 GloSensor cGMP, ANP-stimulated luminescence; Potency, µM (titrated, usually from 46.3 µM), inactives show at the top dose activity change, negative = inhibition, hits mostly inhibitors; hit rate 1.6% among 76,000; calls by dose curve; note: % is set by controls: 0 for no effect and ±100 for the full control effect; nearly all actives have a fitted effect of over 60% in size
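Compound pre-incubated 30 min at room temperature on GloSensor-loaded HEK293 cells stably carrying hNpr1 and the pGS-40F cGMP biosensor. Stimulation uses hNppA at 0.1 nM final; luminescence is taken at baseline and 20 min post-agonist.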
Npr1 antag conf = hNpr1 antagonism, confirmation assay; shares compounds with hNpr1 antagonist; HEK293 hNpr1 cGMP GloSensor luminescence, ANP-stimulated; Potency, µM (series often up to 57.6 µM), inactives show top-dose activity change, negative = inhibition, hits mostly inhibitors; hit rate 76% among 1,400; AID 1347044; calls by dose curve; note: nearly all actives have a fitted effect of over 70% in size
Npr2 selectivity = antagonizes human Npr2, subtype selectivity check. shares compounds with hNpr1 antagonist. HEK293 hNpr2 GloSensor cGMP luminescence, CNP-stimulated. Potency, µM (series often up to 57.6 µM), without a hit: top-dose activity change, negative = inhibition, usual class: inhibitors. hit rate 67% among 1,400. AID 1347046; calls by dose curve; note: nearly all actives have a fitted effect of over 70% in size
FLuc inh counter = counter-screen for Npr1 antagonists: firefly luciferase inhibitors; AID 1347047; purified FLuc enzyme, luminescence, Km substrate; Potency, µM (top dose mostly 57.6 µM), for inactives: at the highest dose activity change, negative = inhibition, hits mostly inhibitors; hit rate 0.7% among 1,400; shares compounds with hNpr1 antagonist; note: 0% is about no effect
GloSensor cGMP = reduces cGMP signal in GloSensor control cells; shares compounds with hNpr1 antagonist; hit rate 69% among 1,400; HEK293 GloSensor cGMP, SNP-stimulated, luminescence; Potency, µM (highest dose often 57.6 µM), for the others: at the top dose activity change, negative = inhibition, usual class: inhibitors; calls by dose curve; note: % is set by controls: 0 for no effect and ±100 for the full control effect; nearly all actives have a fitted effect of over 70% in size
The depositor's hits bear a star; i = inactive; ? = inconclusive; . = no result given; [ ] = remark or other dose. Unless noted, calls come from the whole dose curve; as a rule, active = well fitted curve in the direction sought with a large enough effect; inconclusive = small, poorly fitted or top-dose-only effect, or another doubt; inactive = no such curve, though single readings can be large; an effect the other way counts as inactive or inconclusive. Potency is the fitted concentration of half-maximal effect.

SMILES | SNCA expr inh | 3T3 cytotox | HEK293 viab | HEK cytotox | FLuc inh | hNpr1 antagonist | Npr1 antag conf | Npr2 selectivity | FLuc inh counter | GloSensor cGMP
Cc1ccc(NC(=O)CCC2CCN(C(=O)c3ccccc3F)CC2)cc1 | ? | ? | -12% | ? | i | -11% | . | . | . | .
O=C(c1ccc(Br)cc1)N1CCN(c2cc(-c3ccc(Cl)cc3)[nH]n2)CC1 | ? | 40µM* | -4% | 45µM* | i | ? | 22µM* | 24µM* | 0% | 15µM*
O=C(N[C@H]1CO[C@H]2[C@@H]1OC[C@@H]2n1nnnc1Oc1ccc2c(c1)OCO2)c1ccc(C(F)(F)F)cc1 | -16% | ? | -3% | ? | i | 7.9µM* | 6.9µM* | 8.6µM* | -3% | 5.4µM*
CCCNC(=O)C1COC2(CCN(C(=O)c3cccc(C)c3)CC2)N1C(=O)c1ccc(OC)cc1 (stereo not given) | 1% | 1% | -5% | i | i | -1% | . | . | . | .
O=C(c1cccc(F)c1)N1CCC(Cc2nc(-c3ccccc3)no2)CC1 | ? | ? | 0% | ? | i | 6.3µM* | 6.9µM* | 9.7µM* | -13% | 6.9µM*
COC(=O)N1CCN(c2nccc(Nc3ccccc3Cl)n2)CC1 | 132% | ? | 9% | ? | . | . | . | . | . | .
CC1=NS(=O)(=O)N(Cc2ccccc2)C=C1C(=O)OCc1noc(-c2ccc(C)c(C)c2)n1 | -22% | ? | -12% | ? | i | 11µM* | 17µM* | ? | -2% | 15µM*
CSc1cccc(NC(=O)Cn2c(N3CCC(C)CC3)nc(C)cc2=O)c1 | -17% | 11µM* | ? | 11µM* | i | 11µM* | 12µM* | 14µM* | 0% | 9.7µM*
O=C(Nc1cccc(F)c1)C1CCN(C(=O)c2ncn3c2COC(c2ccc(F)cc2)C3)CC1 (stereo not given) | 50% | -7% | -2% | ? | i | ? | ? | -14% | -22% | ?
Cc1cc(C)cc(-c2ccc(CN3CCCC3C(=O)NCc3ccc(F)cc3)cc2)c1 (stereo not given) | -16% | ? | -11% | ? | . | . | . | . | . | .
O=C(NCc1cccnc1)C1CCN(C(=O)c2ncn3c2COC(c2ccc(F)cc2)C3)CC1 (stereo not given) | 2% | i | 3% | -4% | ? | -2% | . | . | . | .
O=C(Cc1c[nH]c2ncc(-c3cccc(CO)c3)cc12)N1CCOCC1 | 6%[87.6 µM] | ? | 1%[87.6 µM] | ? | i | -22%[70.6 µM] | . | . | . | .
CCN1CC2(CCN(C(=O)C(C)(C)N)CC2)CC(c2ccccc2)C1=O (stereo not given) | 4% | -15% | 8% | -10% | i | 6% | . | . | . | .
O=C(c1ccccc1Cl)N1CCN(c2cc(-c3ccc(Cl)cc3)[nH]n2)CC1 | -16% | ? | -5% | ? | i | 7.9µM* | 14µM* | 14µM* | -5% | 11µM*
CCC(=O)N1CCN(c2nc3c(s2)CC(C(=O)NCC(C)C)CC3)CC1 (stereo not given) | 16% | -18% | 3% | ? | i | -18% | . | . | . | .
CSCC[C@@H]1NC(=O)c2cc(NC(=O)Cc3ccc4c(c3)OCC4)ccc2NC1=O | 11% | 5% | 3% | 1% | i | 0% | . | . | . | .
